“And” between values parts separate entries of the source, which are not always exact repeats. Equal entries are not always repeated. Inconclusive results are not listed. A call without a number means that no potency is given here. A number with no mark means an inactive call. The source made the active and inactive calls. Calls follow the shape of the dose curve; as a rule, active = well fitted cell-killing curve with a large enough effect; inconclusive = small, poorly fitted or top-dose-only effect; inactive = flat fitted curve, though single readings scatter.
experiment: qHTS of pediatric cancer cell lines to identify multiple opportunities for drug repurposing: Primary screen for BT-37 cells (AID 1347094); details: BT-37 viability, CellTiter-Glo luminescence, 48 h; series mostly up to 57.3 µM; activity change, negative = cytotoxic: at the top concentration
Text: Drug repurposing or repositioning has been offered as a strategy for drug development in oncology programs. This approach has special potential for childhood cancers and other rare or orphan diseases, where the expected return on new drug development has been a disincentive to pharmaceuticals. […] In this project we exploit the poly-pharmacology of drugs to discover new indications via phenotypic screening of a panel of 19 well-characterized cell lines derived from solid tumors seen in children and adolescents. The goal is to identify approved drugs with previously unrecognized anticancer properties that has the potential to reveal new mechanisms and biological processes involved in carcinogenesis or drug resistance. We employed a titration-based paradigm (quantitative high-throughput screening or qHTS), where all compounds were tested at multiple concentrations for their effect on cell viability. Concentration-response curves (CRCs) were derived directly from the primary screen, and both potency and efficacy values were used to identify compounds with robust bioactivity profiles. We screened the NIH Chemical Genomics Center (NCGC) Pharmaceutical Collection (NPC) and Mechanism Interrogation Plate (MIPE) small molecule collections of approved and investigational compounds against these cell lines; and measured metabolically active cells after 48 hours of compound treatment as a proxy for cell viability. […] Assay Submitter: Nathalia J. Martinez, National Center for Advancing Translational Sciences, National Institutes of Health, Rockville, MD, USA; email: natalia.martinez@nih.gov Shen, M et al. Quantitative high-throughput phenotypic screening of pediatric cancer cell lines identifies multiple opportunities for drug repurposing. Oncotarget 2017 Dec 19;9(4):4758-4772. PMID 29435139.
The cells were obtained from University of North Carolina (UNC), Pediatric Preclinical Testing Program (PPT), and Coriell Institute (CI). qHTS cell viability assay: Cells were assayed in growth media at a density of 500-1,000 cells/well. Five microliters of cells were dispensed into 1,536-well, white, solid-bottom, TC-treated plates (Greiner Bio One) using a multidrop dispenser and incubated at 37 degrees C, 5% CO2, under a humidified atmosphere for 5 hours. Twenty-three nanoliters of compounds and controls (neutral control DMSO or positive control bortezomib at final concentration of 2.3 µM) were subsequently transferred by Kalypsys pintool. For primary screens, the MIPE collection was tested at 11-point dilutions (final concentrations range from 0.78 nM to 46 µM) and the NPC collection at 8-point dilutions (final concentrations range from 0.59 nM to 46 µM). Compounds tested in follow-up screens were assayed at 11-point dilutions. Cells were incubated for 48 hours, followed by addition of 3 µL of CellTiter-Glo (Promega). After a 15 min incubation at room temperature, samples were analyzed for luminescence intensity using a ViewLux High-throughput CCD imager equipped with clear filters.
Potency is read from the fitted curve at half-maximal effect.

With `NCCCCCC(=O)O` as the compound, how does the Potency read?
The Potency was “inactive”.

With `NC(=O)OCC(COC(N)=O)c1ccccc1` as the compound, how does the Potency read?
Its Potency is “inactive”.

For `NC(CO)C(=O)NNCc1ccc(O)c(O)c1O` (stereo not given), which Potency is on record?
Its Potency is “inactive”.

For `C[C@@H]1CC(=O)NN=C1c1ccc(NN=C(C#N)C#N)cc1`, which Potency is on record?
Its Potency is “inactive”.

For `CCCNCC(O)COc1ccccc1C(=O)CCc1ccccc1` (stereo not given), which Potency is on record?
Its Potency is “inactive”.

With `CCC1(c2ccccc2)C(=O)NCNC1=O` as the compound, how does the “activity change, negative = cytotoxic” value read?
The value was -0.348%.

Which “activity change, negative = cytotoxic” value does the source give for `CN1CCN2c3ccccc3Cc3ccccc3C2C1` (stereo not given) here?
The value was -9.32%.

Which “activity change, negative = cytotoxic” value does the source give for `CCN1CCCC1CNC(=O)c1cc(S(=O)(=O)CC)c(N)cc1OC` (stereo not given) here?
The value was 9.2%.

Which “activity change, negative = cytotoxic” value does the source give for `CC(CCc1ccc(O)cc1)NCCc1ccc(O)c(O)c1` (stereo not given) here?
The value was -19.1%.

Which Potency does the source give for `Nc1c2c(nc3ccccc13)CCCC2` here?
Its Potency is “inactive”.

For `CCOC(=O)c1ncn2c1CN(C)C(=O)c1cc(F)ccc1-2`, which “activity change, negative = cytotoxic” value is on record?
The value was 6.42%.

With `Cc1ccc(C(=O)Nc2ccc(S(=O)(=O)O)c3cc(S(=O)(=O)O)cc(S(=O)(=O)O)c23)cc1NC(=O)c1cccc(NC(=O)Nc2cccc(C(=O)Nc3cc(C(=O)Nc4ccc(S(=O)(=O)O)c5cc(S(=O)(=O)O)cc(S(=O)(=O)O)c45)ccc3C)c2)c1` as the compound, how does the Potency read?
The Potency was “inactive”.

Which Potency does the source give for `CC[C@@]1(O)C(=O)OCc2c1cc1n(c2=O)Cc2cc3c(CN(C)C)c(O)ccc3nc2-1` here?
Its Potency is 19.5 nM (active) and 86.3 nM (active).

With `CC(C)NCC(O)COc1ccc(CCOCC2CC2)cc1` (stereo not given) as the compound, how does the Potency read?
The Potency was “inactive”.

For `COC(=O)Nc1nc2ccc(C(=O)c3cccs3)cc2[nH]1`, which Potency is on record?
The Potency was 15.3 nM (active) and 276 nM (active).

With `COc1cc2nc(N3CCN(C(=O)c4ccco4)CC3)nc(N)c2cc1OC` as the compound, how does the Potency read?
Its Potency is 24.3 µM (active).

With `CS(=O)(=O)CCNCc1ccc(-c2ccc3ncnc(Nc4ccc(OCc5cccc(F)c5)c(Cl)c4)c3c2)o1` as the compound, how does the Potency read?
The Potency was 24.3 µM (active) and 27.6 µM (active).

With `COc1ccccc1OCC(O)CN1CCN(CC(=O)Nc2c(C)cccc2C)CC1` (stereo not given) as the compound, how does the Potency read?
Its Potency is “inactive”.

With `O=C(C1CCCCC1)N1CC(=O)N2CCc3ccccc3C2C1` (stereo not given) as the compound, how does the Potency read?
The Potency was “inactive”.

For `Cn1c(=O)c2[nH]cnc2n(C)c1=O`, which Potency is on record?
The Potency was “inactive”.

With `CN(C)CCCN1c2ccccc2CCc2ccc(Cl)cc21` as the compound, how does the Potency read?
Its Potency is 12.2 µM (active) and 24.6 µM (active).

Which Potency does the source give for `O=C(c1ccc(F)cc1)C1CCN(CCn2c(=O)[nH]c3ccccc3c2=O)CC1` here?
The Potency was “inactive”.

For `CC1(C)O[C@H]2CC(=O)OC[C@]23[C@H]2CC[C@@]4(C)[C@H](c5ccoc5)OC(=O)[C@H]5O[C@]54[C@]2(C)C(=O)C[C@@H]13`, which Potency is on record?
The Potency was “inactive”.

For `COc1ccc2[nH]cc(CCNC(C)=O)c2c1`, which Potency is on record?
Its Potency is “inactive”.

For `CN(C)c1nc(N(C)C)nc(N(C)C)n1`, which Potency is on record?
Its Potency is “inactive”.

For `Cc1cc(C(C)(C)C)cc(C)c1CC1=NCCN1`, which Potency is on record?
Its Potency is “inactive”.

For `O=C(Nc1ccc([N+](=O)[O-])cc1Cl)c1cc(Cl)ccc1O`, which Potency is on record?
Its Potency is 1.69 µM (active) and 1.37 µM (active).

With `Cn1c(=O)c2c(ncn2C)n(C)c1=O` as the compound, how does the Potency read?
The Potency was “inactive”.

With `O=C1N(c2ccccc2)c2ccccc2C1(Cc1ccncc1)Cc1ccncc1` as the compound, how does the Potency read?
Its Potency is “inactive”.

For `COc1cc2nc(N(C)CCCNC(=O)C3CCCO3)nc(N)c2cc1OC` (stereo not given), which “activity change, negative = cytotoxic” value is on record?
The value was -8.84%.

Which Potency does the source give for `CN(Cc1cnc2nc(N)nc(N)c2n1)c1ccc(C(=O)N[C@@H](CCC(=O)O)C(=O)O)cc1` here?
Its Potency is 9.8 nM (active) and 48.5 nM (active).

For `C[C@](N)(Cc1ccc(O)c(O)c1)C(=O)O`, which Potency is on record?
Its Potency is “inactive”.

With `NCCS(=O)(=O)O` as the compound, how does the Potency read?
The Potency was “inactive”.

For `CC#C[C@]1(O)CC[C@H]2[C@@H]3CCC4=CC(=O)CCC4=C3[C@@H](c3ccc(N(C)C)cc3)C[C@@]21C`, which Potency is on record?
Its Potency is 0.243 µM (active).

Which Potency does the source give for `CN(C)C(=N)N=C(N)N` here?
Its Potency is “inactive”.

With `NC12CC3CC(CC(C3)C1)C2` as the compound, how does the “activity change, negative = cytotoxic” value read?
The value was 8.97%.

For `Cn1ccc2cc3c(cc21)CCN3C(=O)Nc1cccnc1`, which Potency is on record?
The Potency was “inactive”.

Which “activity change, negative = cytotoxic” value does the source give for `Cc1cnc(C(=O)NCCc2ccc(S(=O)(=O)NC(=O)NC3CCCCC3)cc2)cn1` here?
Its value is 6.26%.

With `CN1C2CCC1CC(OC(=O)C(CO)c1ccccc1)C2` (stereo not given) as the compound, how does the “activity change, negative = cytotoxic” value read?
Its value is -1.87%.

With `CC1(CN2CCC(n3c(=O)[nH]c4ccccc43)CC2)OCc2ccccc2-n2cccc21` (stereo not given) as the compound, how does the “activity change, negative = cytotoxic” value read?
Its value is -2.64%.
